Compounds with a hit are over-represented: about 2.3% of the library has one in this group of screens.
PME-1 primary = PME-1 inhibitors via competitive probe labeling, primary screen, biochemical, fluorescence polarization, FP-Rh probe, HTS. hit rate 0.53% among 320,000. inhibition, % at 5.9 µM. recombinant PME-1. Protein phosphatase methylesterase 1 (Homo sapiens), Q9Y570;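 active = inhibition above the campaign mean of all compounds plus 3 SD, cut at about 26% in these data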;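 note: competitive labeling of PME-1 active site by serine hydrolase directed probe; inhibitors block probe labeling so polarization falls and inhibition rises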
Target sequence (Q9Y570 whole entry, looked up): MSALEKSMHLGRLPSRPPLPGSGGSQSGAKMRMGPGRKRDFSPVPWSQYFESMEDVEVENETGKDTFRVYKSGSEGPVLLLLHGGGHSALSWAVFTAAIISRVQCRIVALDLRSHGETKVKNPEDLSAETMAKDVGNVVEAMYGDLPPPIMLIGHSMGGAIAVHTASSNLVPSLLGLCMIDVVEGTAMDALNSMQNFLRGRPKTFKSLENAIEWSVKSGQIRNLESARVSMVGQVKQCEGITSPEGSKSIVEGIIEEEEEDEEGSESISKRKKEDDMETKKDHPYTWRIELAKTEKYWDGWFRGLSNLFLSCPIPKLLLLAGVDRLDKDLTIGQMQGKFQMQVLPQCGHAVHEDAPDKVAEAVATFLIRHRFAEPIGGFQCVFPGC
Fam108B counter = mouse Fam108B serine hydrolase inhibitors, primary screen, counter-screen for RBBP9 inhibitor project, biochemical, fluorescence polarization; inhibition, % at 9.51 µM; recombinant Fam108B, FP-Rh probe fluorescence polarization; AID 1947, 2009; hit rate 0.33% among 300,000;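 active = inhibition above the screen mean inhibition plus 3 SD, computed separately per campaign, cut at about 18% in these data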;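 note: inhibitors lower polarization as less probe binds the enzyme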
GSTO1 counter = inhibitors of recombinant GSTO1, primary screen, counter-screen for RBBP9 inhibitor project, biochemical, fluorescence polarization; inhibition, % at 5.96 µM; AID 1974, 2009; activity-based probe fluorescence polarization; hit rate 1.1% among 300,000; Glutathione S-transferase omega-1 (Homo sapiens), P78417;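 active = inhibition above the campaign mean inhibition plus 3 SD, cut at about 35% in these data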
Target sequence (P78417 whole entry, looked up): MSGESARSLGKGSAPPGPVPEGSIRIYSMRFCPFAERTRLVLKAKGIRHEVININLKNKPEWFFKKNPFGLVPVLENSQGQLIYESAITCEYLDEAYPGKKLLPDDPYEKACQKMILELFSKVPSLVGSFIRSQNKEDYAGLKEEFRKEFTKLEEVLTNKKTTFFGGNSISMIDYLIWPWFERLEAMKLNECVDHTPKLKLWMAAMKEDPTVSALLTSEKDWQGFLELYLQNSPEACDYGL
pPAFAH FP inh = pPAFAH enzyme inhibitors, primary screen, biochemical, fluorescence polarization, human. inhibition, % at 3.39 µM. AID 463082, 2010. hit rate 1.5% among 330,000. recombinant pPAFAH, FP-rhodamine probe fluorescence polarization. Platelet-activating factor acetylhydrolase (Homo sapiens), Q13093;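 active = inhibition above the mean inhibition across the screen plus 3 SD, cut at about 25% in these data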;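 note: inhibitors block binding of the rhodamine activity-based probe so polarization drops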
PAD4 FP inh = human PAD4 inhibitors, primary screen, biochemical, fluorescence polarization, 1536-well format. Protein-arginine deiminase type-4 (Homo sapiens), Q9UM07. recombinant PAD4, RCA probe fluorescence polarization. inhibition, % at 6.36 µM. hit rate 0.41% among 330,000;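 active = percent inhibition above a cutoff equal to the mean of all tested compounds plus 3 SD, cut at about 15% in these data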
GSTO1 confirm = GSTO1 inhibitor hit confirmation, counter-screen for RBBP9 inhibitor project, biochemical, fluorescence polarization, triplicate; shares compounds with GSTO1 counter; recombinant GSTO1, probe fluorescence polarization; inhibition, % at 5.96 µM; hit rate 54% among 2,400;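 active = inhibition above the primary screen's cutoff, its mean inhibition plus 3 SD, cut at about 35% in these data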;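 note: loss of polarization as inhibitors block binding of rhodamine sulfonate ester activity probe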
pPAFAH FP conf = pPAFAH (PLA2G7) enzyme inhibitors, confirmation, biochemical, fluorescence polarization, human; shares compounds with pPAFAH FP inh; recombinant pPAFAH, FP-Rh probe fluorescence polarization; inhibition, % at 3.39 µM; hit rate 72% among 2,300; AID 463230, 2010;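 active = mean inhibition of the triplicate above the hit cutoff set for the earlier primary screen, cut at about 25% in these data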
PAD4 confirm = human PAD4 inhibitors, confirmation, biochemical, fluorescence polarization; recombinant PAD4, RCA probe fluorescence polarization; hit rate 28% among 1,200; shares compounds with PAD4 FP inh; inhibition, % at 6.36 µM;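 active = mean inhibition across replicates above the hit cutoff set by the earlier primary screen, cut at about 15% in these data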;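 note: inhibitors block active-site labeling by the probe so polarization falls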
Hits are given with their value; . = inactive; / = no result shown; ! = a repeat was not active.

SMILES	PME-1 primary	Fam108B counter	GSTO1 counter	pPAFAH FP inh	PAD4 FP inh	pPAFAH FP conf	others
CN(C)C(=O)Oc1c(Cl)cc(Cl)c2cccnc12	.	.	.	.	.	/
Clc1ccc(OCC#CCN2CCCCCC2)cc1	.	.	.	.	.	/
O=[N+]([O-])c1ccccc1Cl	.	/	/	.	.	/
C=CCN1CC[C@@]2(C)c3cc(O)ccc3CC1[C@@H]2C	.	.	.	.	.	/
COc1cc2c(cc1OC)-c1c(OC)c(OC)cc3c1[C@H](C2)N(C)CC3	.	.	47	.	23	/	GSTO1 confirm=71;PAD4 confirm=.
O=C(c1ccco1)c1cn(Cc2ccc(Cl)cc2)c2ccccc12	.	.	.	.	.	/
CNC(=O)Oc1ccc(N(C)C)cc1C(C)C	.	.	.	.	.	/
O=C(C1CC(c2ccc(Cl)c(Cl)c2)=NO1)N1CCC2(CC1)OCCO2 (stereo not given)	.	.	.	61	.	50
Cc1ccccc1-[n+]1c(-c2ccccc2)cc(-c2ccccc2)cc1-c1ccccc1	.	.	.	.	.	/
N#Cc1ccccc1Cn1cc(C(=O)c2ccccc2F)c2ccccc21	.	.	.	72	.	79
CC[C@@H](CO)NC(=O)[C@@H]1C=C2c3cccc4c3c(cn4C)C[C@H]2N(C)C1	.	.	48!	.	22!	/	GSTO1 confirm=.;PAD4 confirm=.
Cn1c(O)c(C2=NNC(c3ccc(Cl)cc3)C2)c(=O)n(C)c1=O (stereo not given)	.	.	.	.	.	/
CCCNC(=O)N1[C@H]2CC[C@@H]1C(C(=O)OC)=C(c1ccc(C(C)=O)cc1)C2	.	/	/	.	.	/
CN(C)C(=O)Oc1noc2cc(Cl)ccc12	.	.	.	43	.	52
CCOC(=O)c1c(NS(=O)(=O)c2ccccc2)n(CCCOC)c2nc3ccccc3nc12	33	.	93	.	79	/	GSTO1 confirm=59;PAD4 confirm=.
COc1cc(O)c(C(=O)O)c(-c2cc(O)c(O)cc2C)c1	.	.	64	.	.	/	GSTO1 confirm=.
COC(=O)C1=C(c2cccc(C#N)c2)C[C@@H]2CC[C@H]1N2C(=O)NCCCOC(C)C	.	/	/	.	.	/
COC(=O)C1=C(c2cc3ccccc3s2)C[C@@H]2CC[C@H]1N2C(=O)N1CCCCC1	.	.	.	.	.	/
Cc1cc(C)nc(-n2c(C)nc3cc(Cl)ccc3c2=O)c1	.	.	.	.	.	/
Cn1c(O)c(C2=NN(C(=O)CCl)C(c3ccccc3)C2)c(=O)n(C)c1=O (stereo not given)	.	.	102	.	.	/	GSTO1 confirm=98
NC(=O)c1ccc(N=Cc2c(O)n(Cc3ccco3)c(=O)[nH]c2=O)cc1	.	.	.	.	.	/
Cc1ccc(CS(=O)(=O)Cc2ccc(C(=O)N3CCC4(CC3)OCCO4)o2)cc1	.	.	.	40	.	32
COc1ccc(-n2c(O)c(C=NCCN(C)C)c(=O)[nH]c2=O)cc1	.	.	.	.	.	/
O=C(C1CC(c2ccc(F)cc2)=NO1)N1CCC2(CC1)OCCO2 (stereo not given)	.	.	.	.	.	/
CN1CC=C(/C=C/c2ccc(-c3ccccc3)cc2)CC1	.	.	.	.	.	/
SMILES	PME-1 primary	Fam108B counter	GSTO1 counter	pPAFAH FP inh	PAD4 FP inh	pPAFAH FP conf	others
O=C(COC(=O)Cc1ccccc1)NCCNC(=O)COC(=O)Cc1ccccc1	.	.	.	.	.	/
CCCN1CCc2cccc3c2[C@H]1Cc1ccc(O)c(O)c1-3	.	.	93	34	.	/	GSTO1 confirm=.
O=C(COC(=O)Cc1ccccc1)Nc1ccc(SC(F)F)cc1	.	.	.	36	.	29
O=C(NC(C(Cl)Cl)N1CCOCC1)c1ccccc1 (stereo not given)	.	.	.	.	.	/
O=[N+]([O-])c1cc(O)c(O)c([N+](=O)[O-])c1	.	.	39	37	.	70	GSTO1 confirm=.
Cc1cc(OC(C)C(=O)NCC2CCC(C(=O)O)CC2)c2c3c(c(=O)oc2c1)CCC3 (stereo not given)	.	.	.	.	.	/
Cn1cc(NC(=O)CCl)cn1	.	.	80	.	.	/	GSTO1 confirm=89
N#Cc1ccccc1Cn1cc(C(=O)c2cccs2)c2ccccc21	.	.	.	72	.	75
Cc1cccc(NP(=O)(Oc2ccccc2)Oc2ccccc2)c1C	.	.	.	.	.	/
O=C(c1cccs1)c1cn(Cc2ccccc2Cl)c2ccccc12	.	.	.	71	.	71
CN1CC[C@@]2(C)c3cc(O)ccc3N(C)C2O1 (stereo not given in full)	.	.	85	.	45	/	GSTO1 confirm=51;PAD4 confirm=.
O=C(CN1CCCC1=O)N1CCOCC1	.	.	56	.	.	/	GSTO1 confirm=.
O=C(COC(=O)Cc1ccccc1)Nc1cc(S(=O)(=O)N2CCOCC2)ccc1N1CCCC1	.	.	.	39	.	39
O=P(Nc1ccccc1)(Oc1ccccc1)Oc1ccccc1	.	.	.	.	.	/
C(#CCN1CCOCC1)COCc1ccccc1	.	.	.	.	.	/
O=C(N/N=C/c1c(O)n(CCC2=CCCCC2)c(=S)[nH]c1=O)c1ccccc1	.	.	.	52	.	42
CCC(=O)Nc1ccccc1	.	.	.	.	.	/
CC1(C)CC(=O)C(C2(O)C(=O)NC(=O)NC2=O)=C(O)C1	.	.	68	.	.	/	GSTO1 confirm=60
O=C(O)CC1OCC=C2CN3CCC45C6=CC(=O)C(=O)C([N+](=O)[O-])=C6NC4C1C2CC35 (stereo not given)	.	.	79	.	66	/	GSTO1 confirm=82;PAD4 confirm=60
Cc1cc(NC(=O)CCl)no1	.	.	87	.	.	/	GSTO1 confirm=98
COC(=O)C1=C(c2ccc(C(C)=O)cc2)C[C@@H]2CC[C@H]1N2C(=O)NCCOc1ccccc1Cl	.	/	/	.	.	/

Source: PubChem BioAssay
